TROY NFkB inh – inhibitors of TROY-driven NF-kB signaling, primary screen, Q293 LMP1-TROYcd cells, NF-kB luciferase, uHTS. Q293 LMP1-TROYcd NF-kB luciferase reporter, 4 h. inhibition, % at 10 µM. hit rate 0.98% among 360,000;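 active = compounds whose plate-normalised and pattern-corrected inhibition of the luciferase reporter signal at the single screening dose is 50% or more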
CF NFkB block – inhibitors of PAF-induced NF-kB signaling, primary screen, cell-based, GFP fluorescence, uHTS; KKLEB NF-kB-GFP reporter, GFP fluorescence overnight; inhibition, % at 5 µM; hit rate 0.86% among 360,000;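 active = at least 50% inhibition at 5 µM, scaled per plate between neutral and stimulator controls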;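 also: PAF is a Pseudomonas aeruginosa culture filtrate used as stimulus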
KKLEB tox – cytotoxicity in KKLEB CF airway cells, primary screen, cytotoxicity control for CF NF-kB inhibitor project, cell-based, uHTS, fluorescence assay plates | KKLEB CF airway cells viability, ATPlite luminescence, overnight; stronger effect = lower value; cells stimulated with P. aeruginosa culture filtrate | activity change (cytotoxicity), % at 5 µM | hit rate 0.36% among 360,000 | AID 602141, 2011;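 active = corrected activity change at or below -50% at 5 µM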
Peg3 promoter – Peg3 promoter-driven luciferase inhibitors, primary screen, cell-based, HeLa, luciferase luminescence. AID 588405, 2011. hit rate 1.7% among 360,000. HeLa PEG-Prom luciferase reporter, overnight. inhibition, % at 20 µM;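 active = inhibition of at least 50% at 20 µM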
TWEAK-Fn14 inh – inhibitors of TWEAK-Fn14 signaling, primary screen, luciferase reporter cells, uHTS. inhibition, % at 10 µM. hit rate 2% among 360,000. TWEAK-stimulated Fn14 reporter cells, luciferase luminescence, 8 h. AID 1159606, 2016; in the data active = inhibition above about 50%
HIF-2a block – HIF-2a reporter inhibitors, primary screen, luminescence, 786-0 RCC cells; 786-0 RCC cells HIF-2a reporter, luciferase luminescence, overnight; inhibition, % at 18.8 µM; hit rate 0.72% among 360,000; AID 624352, 2012;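 active = inhibition of the luminescence signal of 40% or more relative to plate controls, in a single-dose primary screen at 18.75 µM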
A number is an active result; - = inactive; . = no result shown. An excerpt weighted towards active compounds, which were near 3.9% of everything screened.

SMILES | TROY NFkB inh | CF NFkB block | KKLEB tox | Peg3 promoter | TWEAK-Fn14 inh | HIF-2a block
O=C(/C=C/c1ccc(Cl)cc1Cl)N1CCN(c2ccc([N+](=O)[O-])c(N3CCOCC3)c2)CC1 | - | - | - | - | - | -
COc1ccc(NC(=O)Cc2csc(NC(=O)Nc3ccccc3OC)n2)c(OC)c1 | - | - | - | - | - | -
COc1ccc(C(=O)Nc2ccccc2C(=O)N/N=C/c2ccncc2)cc1OC | - | - | -60 | - | - | -
COc1ccc(CCNc2ncnc3sccc23)cc1OC | - | - | - | - | 50 | -
CC(C)NC(=O)c1cnc(N2CCN(c3ccccn3)CC2)c2ccccc12 | - | - | - | - | - | -
COc1cc2c(cc1NC(=O)CCCCCN1C(=O)CCC1=O)oc1ccccc12 | - | - | - | - | - | -
CCOC(=O)Nc1ccc2nc(Sc3ccc(Cl)cc3)sc2c1 | 82 | - | - | - | - | -
COc1ccc(S(=O)(=O)N2CCOCC2)cc1NC(=O)COC(=O)C1COc2ccccc2O1 (configuration not stated) | 69.3 | - | - | - | - | -
COC(=O)c1ccc2c(=O)n(CCCCCC(=O)O)c(=S)[nH]c2c1 | - | - | - | - | 53.5 | -
Nn1cnc2c(c1=O)C1(CCCCC1)Cc1ccccc1-2 | - | - | - | - | - | -
Cc1ccccc1NCc1ccc(O)c2ncccc12 | - | - | - | - | 59 | -
Cc1cc(SCC(=O)N/N=C/c2ccc(O)cc2O)nc2ccccc12 | - | - | - | 53.9 | - | -
CC(C)C(C(=O)OCC(=O)c1ccc2c(c1)NC(=O)CO2)N1C(=O)c2ccccc2C1=O (configuration not stated) | - | - | - | - | - | -
CC(/C=C(\NC(=O)c1ccccc1)C(=O)N=Nc1c(O)[nH]c2ccc(C)cc12)=C\c1ccccc1 | - | 53 | - | 53 | - | -
O=C(NC1CCCCC1)c1ccc2c(c1)OCO2 | - | - | - | - | - | -
CCn1nccc1C(=O)Nc1cc(Cl)ccc1Cl | - | - | - | - | - | -
O=C(/C=C/c1ccccc1)CCN1CCCCC1 | - | - | - | 105.2 | - | -
Cc1ccc(CNC(=O)CSc2nc3c(sc4ccccc43)c(=O)n2CCCN2CCCC2)cc1 | - | - | - | 109 | - | -
CCS(=O)(=O)N1CCN(c2ccnc3cc(Cl)ccc23)CC1 | - | - | - | - | - | -
Cc1ccc(C(C)C)cc1NC(=O)Nc1ccc([N+](=O)[O-])cc1 | 58.7 | - | - | - | 68.8 | -
COc1ccc(CNC(=O)CNS(=O)(=O)c2ccc(Cl)cc2)cc1 | 80 | - | - | - | 82 | -
COc1cc(C(C[N+](=O)[O-])c2c(N)n(C)c(=O)n(C)c2=O)ccc1O (configuration not stated) | - | - | - | - | - | -
C[C@H]1CN([C@@H](C)CO)C(=O)CCCn2nncc2CO[C@@H]1CN(C)Cc1cccc2c1OCCCO2 | - | - | - | - | - | -
CCOC(=O)C1=C(COC(=O)CCOc2ccc(C)cc2)NC(=O)NC1C (configuration not stated) | - | - | - | 56 | - | -
O=C(N/N=C/c1ccc(OC(=O)c2ccccc2Br)cc1)c1ccccn1 | - | - | - | - | - | -
SMILES | TROY NFkB inh | CF NFkB block | KKLEB tox | Peg3 promoter | TWEAK-Fn14 inh | HIF-2a block
Nc1ccc(C2(c3ccc(N)cc3)OC(=O)c3ccccc32)cc1 | - | - | - | - | - | -
CCOC(=O)c1ccc(-c2ccc(/C=N/NC(=O)CN(c3cccc(C)c3)S(C)(=O)=O)o2)cc1 | - | - | - | - | - | -
Cn1nc(-c2ccc(OCC(=O)Nc3ccccc3)cc2)c2ccccc2c1=O | - | - | - | - | 53.1 | -
C=CCNC(=O)C(=O)NCCOc1ccccc1Cl | - | - | - | - | - | -
COc1cc(-c2cc3nc(NCCOc4ccccc4)ccn3n2)cc(OC)c1OC | - | - | - | 53.2 | 58.3 | -
CNS(=O)(=O)c1cccc(C(=O)OCc2cc(=O)oc3c(C)c(O)ccc23)c1 | 51 | - | - | - | - | -
Cc1nonc1NC(=O)CSc1nc(C23CC4CC(CC(C4)C2)C3)nc2ccccc12 | - | - | - | - | 66 | -
Cc1ccc(NC(=S)NCC(C)CSc2ccc(Cl)cc2)cc1 (configuration not stated) | - | - | - | - | - | -
Cc1onc(-c2ccccc2)c1C(=O)OCC(=O)Nc1ccc2c(c1)OCO2 | - | - | - | - | - | -
CC12CCC(=O)C=C1CCC1C2C(=O)CC2(C)C1CC[C@]2(O)C(=O)CO (some centres not stated) | - | - | - | - | 78 | -
O=C(COC(=O)COc1ccccc1)Nc1ccc(OC(F)(F)F)cc1 | - | - | - | - | - | -
COc1ccc(C(=O)Nc2ccc3ccccc3n2)c(OC)c1OC | 72.2 | - | -52.1 | - | 88.4 | -
CCCCCn1c(N)c(-c2nc3ccccc3s2)c2c([N+](=O)[O-])nn(CC)c(=O)c21 | - | 59 | -58 | - | 83 | -
O=C(c1cnn2c1NC(c1ccco1)CC2C(F)(F)F)N1CCN(c2cccc(Cl)c2)CC1 (configuration not stated) | - | - | - | 50 | - | -
Cc1ccccc1NC(=O)CN1CCN(C)CC1 | - | - | - | - | - | -
CCC(=O)Nc1ccc(OCc2nnc3c4ccccc4c(C)nn23)cc1 | - | - | - | - | - | -
NNC(=O)CC1=NNC(=O)C1 | - | - | - | - | - | -
O=C(CS(=O)(=O)c1cn(CC(=O)N2CCOCC2)c2ccccc12)NCc1ccccc1 | - | - | - | - | - | -
Cc1ccc2nc(SCC(=O)Nc3ccc(F)cc3F)[nH]c2c1 | - | - | - | - | - | -
Cc1[nH]c2ccccc2c1CC#N | - | - | - | - | - | -
O=C(CSc1ccc(-c2ccccn2)nn1)c1ccc([N+](=O)[O-])cc1 | - | - | - | - | - | -
CN1CCN(c2ncnc3c2[nH]c2ccc(F)cc23)CC1 | - | - | - | - | - | -
